Compound activity deposited in PubChem BioAssay by several laboratories.
ABHD5 PLIN5 PPI: ABHD5-PLIN5 interaction inhibitors, primary screen, cell lysate, split luciferase complementation, luminescence. Perilipin-5 (Homo sapiens) + 1-acylglycerol-3-phosphate O-acyltransferase ABHD5 (Homo …. Split G. princeps luciferase complementation, 4 h. inhibition, % at 4 µM. 360,000 tested, 0.78% active. AID 602281, 2012;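 active = inhibition above the mean inhibition across every tested compound plus 3 SD, cut at about 22% in these data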;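 note: 0% = DMSO only wells and the 100% control is not disclosed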
Target sequence (Q00G26 whole entry, looked up): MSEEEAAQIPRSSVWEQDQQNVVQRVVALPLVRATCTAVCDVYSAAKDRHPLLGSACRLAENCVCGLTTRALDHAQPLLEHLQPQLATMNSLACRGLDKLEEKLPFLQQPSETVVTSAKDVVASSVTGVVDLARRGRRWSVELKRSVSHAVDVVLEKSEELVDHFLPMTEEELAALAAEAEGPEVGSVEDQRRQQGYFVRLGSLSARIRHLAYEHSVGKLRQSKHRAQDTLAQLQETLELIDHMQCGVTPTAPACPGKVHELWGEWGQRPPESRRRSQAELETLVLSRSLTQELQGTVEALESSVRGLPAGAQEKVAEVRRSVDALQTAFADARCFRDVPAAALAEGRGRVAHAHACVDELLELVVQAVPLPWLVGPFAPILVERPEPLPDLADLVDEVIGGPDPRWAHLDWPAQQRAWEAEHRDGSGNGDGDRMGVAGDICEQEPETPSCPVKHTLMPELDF
Target sequence (Q8WTS1 whole entry, looked up): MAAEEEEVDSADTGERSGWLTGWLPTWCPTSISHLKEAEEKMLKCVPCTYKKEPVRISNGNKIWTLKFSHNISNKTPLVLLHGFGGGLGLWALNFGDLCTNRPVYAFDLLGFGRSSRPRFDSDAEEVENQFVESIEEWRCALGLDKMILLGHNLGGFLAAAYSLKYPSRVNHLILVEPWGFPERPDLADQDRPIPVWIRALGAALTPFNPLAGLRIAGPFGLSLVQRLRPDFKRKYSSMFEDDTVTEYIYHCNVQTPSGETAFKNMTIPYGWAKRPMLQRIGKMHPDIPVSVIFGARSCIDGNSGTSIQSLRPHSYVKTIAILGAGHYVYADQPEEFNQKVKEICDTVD
HTR2A ag: mouse Htr2a agonists via beta-arrestin recruitment, primary screen, cell-based, luminescence; AID 624169, 2012; 5-hydroxytryptamine receptor 2A (Mus musculus), P35363; 360,000 tested, 0.66% active; activation, % at 7.6 µM; CHO-K1 mHTR2A beta-arrestin complementation; percent of 30 µM serotonin response;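 active = activation above a run cutoff, the mean activation of all tested compounds plus 3 SD, cut at about 14% in these data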;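 note: 0% = plate median of compound wells and 100% = 30 µM serotonin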
TLR9-MyD88 inh: inhibitors of TLR9-MyD88 association in cells, primary screen, cell-based, CHO, BLA complementation, fluorescence; Toll-like receptor 9 (Homo sapiens) + Myeloid differentiation primary response protein …; CCF4 FRET ratio; inhibition, % at 4.98 µM; 340,000 tested, 0.21% active; AID 504734, 2011;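 active = inhibition above the mean over all tested compounds plus 3 SD, cut at about 21% in these data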;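 note: 0% = DMSO only wells and 100% = clavulanate BLA inhibitor control wells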
CRFR2-BP antag: antagonists of CRF-BP/CRF-R2 complex, primary screen, cell-based, HEK293, calcium dye fluorescence, uHTS; 350,000 tested, 0.59% active; CRF-induced calcium fluorescence; inhibition, % at 11.8 µM;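 active = inhibition of the ligand-induced calcium signal above about 50% at the single tested concentration, limit read from the data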
TLR4-MyD88 BLA: inhibitors of TLR4-MyD88 association in cells, primary screen, cell-based, HeLa CL3-4, BLA complementation, FRET ratio; HeLa CL3-4 TLR4/MyD88 BLA complementation; inhibition, % at 8.4 µM; 200,000 tested, 0.18% active; AID 861, 2007; in the data active = inhibition above about 25%;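 note: 0% = vehicle and 100% = reference inhibitor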
NOD2-RIPK2 inh: NOD2-RIPK2 binding disruptors in cells, primary screen, fluorescence, CHO cells, BLA complementation. Receptor-interacting serine/threonine-protein kinase 2 (Homo sapiens), O43353. CCF4 ratio. inhibition, % at 4.98 µM. 360,000 tested, 0.38% active. AID 624267, 2012; in the data active = inhibition above about 21%;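 note: 0% = vehicle only and 100% = reference blocker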
ABHD5 PLIN5 conf: ABHD5-PLIN5 interaction inhibitors, confirmation, biochemical, luminescence; inhibition, % at 4 µM; AID 651612, 2012; shares compounds with ABHD5 PLIN5 PPI; 2,200 tested, 67% active; in the data active = inhibition above about 23%;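 note: 0% = DMSO vehicle wells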
HNF4 counter: HNF4 dimerization inhibitors, counter-screen for ABHD5-PLIN5 interaction inhibitor project, biochemical, split-luciferase complementation, luminescence | shares compounds with ABHD5 PLIN5 PPI | inhibition, % at 4 µM | 2,200 tested, 77% active | AID 651674, 2012;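 active = mean inhibition across replicate wells exceeding the computed hit threshold, cut at about 13% in these data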;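 note: light from luciferase halves that rejoin when HNF4 fusion proteins dimerize; 0% = DMSO only wells and the 100% control is not given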
* marks the source's active call; other numbers are inactive results; · = no result given. Shown are actives, neighbours in structure and some others; about 2.4% of the full set was active somewhere.

SMILES	ABHD5 PLIN5 PPI	HTR2A ag	TLR9-MyD88 inh	CRFR2-BP antag	TLR4-MyD88 BLA	NOD2-RIPK2 inh	ABHD5 PLIN5 conf	HNF4 counter
Cc1cc(Br)cn2c(Cc3cccc(Cl)c3)c(-c3ccco3)nc12	28*	-6	·	·	·	11	28*	40*
Cc1cc2c(c(=O)n1Cc1ccco1)C(c1cccnc1)C(C#N)=C(N)O2 (stereo not given)	42*	1	-12	8	-8	-5	9	24*
O=C(/C=C/c1ccccc1O)c1ccccc1	29*	2	-2	-31	·	-3	79*	64*
COCCCN1C(=O)C(CC(=O)NC(c2ccccc2)c2ccccc2)CC(C(=O)N2CCCCCC2)=C1C (stereo not given)	3	3	·	·	·	-22	·	·
Clc1cccc(Cc2c(-c3cccc(Br)c3)nc3ccc(Cl)cn23)c1	-1	-2	·	·	·	-6	·	·
Cc1ccc(/C=C2/NC(=O)N(Cc3ccccc3F)C2=O)o1	40*	-4	6	-23	9	9	17	81*
O=S1(=O)N[C@H](Cc2ccccc2)COc2cc(N3CCC[C@H]3CO)ccc21	-1	-4	·	·	·	3	·	·
CCN1/C(=C/c2ccc3ccccc3[n+]2CC)C=Cc2ccccc21	41*	-5	0	9	6	7	55*	53*
Cn1cc(CN2CCC(C(=O)NC(c3ccc(F)cc3)c3ccc4ccccc4n3)CC2)c2ccccc21 (stereo not given)	24*	-12	·	·	·	2	12	11
N#C/C(=C\c1ccc(N2CCOCC2)o1)C(=O)Nc1ccc(O)cc1	12	-6	·	-117	-10	-7	·	·
Cc1cc(C(=O)OCc2nnc(-c3ccccc3)o2)c(C)n1-c1ccccc1	8	1	-4	15	-2	-8	·	·
C[C@H]1CN([C@@H](C)CO)C(=O)CCCn2nncc2CO[C@H]1CN(C)S(=O)(=O)c1ccc2ccccc2c1	0	6	4	-6	·	-8	·	·
O=C(N/N=C/C=C/c1ccco1)c1ccccc1Cl	33*	0	8	-4	-10	-5	32*	37*
O=C1/C(=C/c2cccnc2)CCc2c1[nH]c1ccccc21	7	1	5	-16	-4	1	·	·
Fc1ccc(-c2nc3c(Cl)cc(C(F)(F)F)cn3c2Cc2cccc(F)c2)cc1	15	12	·	·	·	-27	·	·
COC(=O)C1=C(C)NC(C)=C(C(=O)OC)C1C(=O)OCC(=O)NC1CCCCC1C (stereo not given)	-11	-5	-2	-12	·	5	·	·
O=C(O)CCC(=O)Nc1sc2c(c1C(=O)Nc1ccccc1)CCCCC2	24*	0	2	-24	-9	-7	9	-15
CN(CCc1ccccc1)C(C(=O)c1ccc2c(c1)OCO2)c1nnnn1-c1ccccc1NC(=O)OC(C)(C)C (stereo not given)	-6	1	·	·	·	-2	·	·
COC(=O)C[C@@H]1C=C[C@H](NC(=O)Nc2ccc(F)cc2)[C@@H](CO)O1	0	2	·	·	·	3	·	·
COc1cc2c(cc1OC)C(C)N(CCc1ccc(Cl)cc1)CC2 (stereo not given)	24*	-6	·	9	·	0	24*	0
Cc1nn(CC(=O)Nc2ccccn2)c(C)c1[N+](=O)[O-]	73*	-2	-10	7	-3	-9	2	-4
CCCCNC(=O)C(NC(=O)c1cnccn1)C(=O)c1ccccc1 (stereo not given)	-1	-1	·	·	·	7	·	·
O=C(C=C1SCCS1)/C=C/c1ccco1	31*	-4	4	-3	14	2	44*	48*
O=[N+]([O-])c1cc(C(F)(F)F)cc([N+](=O)[O-])c1Sc1n[nH]c(C(F)(F)F)n1	45*	3	-6	-3	·	-8	75*	56*
COc1ccc(N(C)C(=O)c2cc3c(s2)-c2ccccc2OC3)c(OC)c1	-2	-1	-16	4	·	-22	·	·
SMILES	ABHD5 PLIN5 PPI	HTR2A ag	TLR9-MyD88 inh	CRFR2-BP antag	TLR4-MyD88 BLA	NOD2-RIPK2 inh	ABHD5 PLIN5 conf	HNF4 counter
Cc1occc1C(=O)N/N=C/c1ccc(N(C)C)cc1	2	5	6	1	·	-10	·	·
N=C1C=CC(=C(c2ccc(N)cc2)c2ccc(N)cc2)C=C1	34*	-12	3	-2	·	-19	56*	60*
Cc1cccc(C)c1NC(=O)C1(C)CN(S(C)(=O)=O)CC(=O)N1Cc1cccs1 (stereo not given)	-13	-2	·	·	·	-18	·	·
CCOC(=O)c1c(-c2ccc(C)o2)csc1NC(=O)CN(C)CC(=O)Nc1ccc(C)cc1	26*	-4	-8	7	2	16	18	53*
CC(C)NC(=O)/C(C#N)=C/c1cccc(NC(=O)c2ccccc2Cl)c1	28*	2	0	-32	4	-6	65*	57*
O=C(c1ccccc1)C(CN1CCCCC1)c1ccccc1 (stereo not given)	29*	-1	0	3	·	7	21	95*
CC(C)C(=O)N(c1cc2sc(=O)oc2c2ccccc12)S(=O)(=O)c1cccs1	68*	5	9	-50	9	-18	9	75*
CC(=O)N1CCc2cc(NC(=O)C3(C)CCN3CCc3ccccc3)ccc21 (stereo not given)	5	-1	·	·	·	-7	·	·
CC(N)c1csc(Nc2nncc3ccccc23)n1 (stereo not given)	7	0	·	·	·	4	·	·
COc1ccc(/C=C/c2ccc3c(Br)ccc(O)c3n2)cc1	-1	2	17	1	·	7	·	·
CC(C)C1N=C(c2ccc3c(c2)OCO3)CC(c2ccccc2O)N1 (stereo not given)	56*	-2	-2	-25	1	10	58*	82*
O=C(N[C@H](CO)Cc1ccccc1)[C@H]1O[C@@H](n2ccc(=O)[nH]c2=O)[C@H](O)[C@@H]1O	1	1	·	·	·	-6	·	·
